# In the library only some 3% were active in any assay of this set; here they are far more common.
# p53null 39C kill = kills p53 null cells at the nonpermissive temperature; H1299 p53-null (neo) cells, 39C, ATPlite viability, 24 h; Potency, µM (highest dose often 46.1 µM), for the others: at the highest dose activity, negative = cell killing, actives largely listed as cytotoxic; AID 904; 55,000 tested, 0.97% active;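 further: 0% = DMSO only and -100% = full killing by 100 µM tamoxifen; nearly all actives have a fitted effect of over 50% in size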
#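 Temperature-shift cytotoxicity format: compound titrations on p53-null or A138V-expressing H1299 cells held 24 hr at 39C, cell ATP then measured, AC50 from Hill model.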
# p53null 32C kill = p53 null cell cytotoxicity, permissive temperature; H1299-neo p53 null cells, ATP luminescence, 24 h, 32C; Potency, µM (series often up to 46.1 µM), for inactives: at the highest dose activity change, negative = cytotoxicity, most hits filed as cytotoxic; 55,000 tested, 0.62% active;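 further: 0% = DMSO only and -100% = full killing by 100 µM tamoxifen; nearly all actives have a fitted effect of over 55% in size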
#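 AC50 values derive from Hill modelling of qHTS concentration-response data (up to 46 uM) in H1299-neo cells. Cells were treated 24 h at 32C following overnight attachment at 37C; viability was read as cellular ATP.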
# S16 viability = toxic to S16 Pmp22-F2sN Schwann cells; S16 Pmp22-F2sN Schwann cells viability, CellTiter-Glo, 24 h; Potency, µM (doses to about 57.5 µM), without a hit: top-dose activity change, negative = cytotoxicity, most hits filed as cytotoxic; 43,000 tested, 0.48% active; AID 1508642; further: on the % scale 0 is the no-effect control and ±100 the full control effect; nearly all actives have a fitted effect of over 65% in size
#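 Seed 500-1,000 S16 Pmp22-F2sN cells per well in phenol-red-free DMEM with 10% heat-inactivated FBS; pin-add 23 nL compound; incubate 24 h at 37C; add CellTiter-Glo, wait 15 min protected from light; read luminescence.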
# mTORC1 inh = inhibitors of mTORC1 signaling in Tsc2-/- p53-/- MEF cells; 44,000 tested, 0.78% active; Tsc2-/- p53-/- MEF, phospho-rpS6 immunofluorescence/PI, 24 h; Potency, µM (top dose mostly 38.3 µM), without a hit: at the top dose activity change, negative = inhibition, usual class: inhibitors;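 further: plate controls were DMSO for no effect and rapamycin for full effect; nearly all actives have a fitted effect of over 50% in size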
#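 Plate MEFs (Tsc2-/-, p53-/-, empty vector) in DMEM/10% FBS; after 24 h add compound, incubate 24 h at 37 degree Celsius; fix in PFA/TX-100, block, stain phospho-rpS6 and 10 uM PI; scan at 488 nm; report % positive cells.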
# GALC G270D up = galactocerebrosidase G270D activity enhancement, cell-based; P54803; 145M-Twi-hGALC-G270D cells (Twitcher mouse brain line with human GALC G270D), HMU-beta-Gal fluorescence, 48 h; Potency, µM (doses to about 57.5 µM), usual class: activators; 45,000 tested, 0.1% active; AID 1159614; further: 0% is about no effect; nearly all actives have a fitted effect of over 65% in size
# Target sequence (P54803 whole entry G286D): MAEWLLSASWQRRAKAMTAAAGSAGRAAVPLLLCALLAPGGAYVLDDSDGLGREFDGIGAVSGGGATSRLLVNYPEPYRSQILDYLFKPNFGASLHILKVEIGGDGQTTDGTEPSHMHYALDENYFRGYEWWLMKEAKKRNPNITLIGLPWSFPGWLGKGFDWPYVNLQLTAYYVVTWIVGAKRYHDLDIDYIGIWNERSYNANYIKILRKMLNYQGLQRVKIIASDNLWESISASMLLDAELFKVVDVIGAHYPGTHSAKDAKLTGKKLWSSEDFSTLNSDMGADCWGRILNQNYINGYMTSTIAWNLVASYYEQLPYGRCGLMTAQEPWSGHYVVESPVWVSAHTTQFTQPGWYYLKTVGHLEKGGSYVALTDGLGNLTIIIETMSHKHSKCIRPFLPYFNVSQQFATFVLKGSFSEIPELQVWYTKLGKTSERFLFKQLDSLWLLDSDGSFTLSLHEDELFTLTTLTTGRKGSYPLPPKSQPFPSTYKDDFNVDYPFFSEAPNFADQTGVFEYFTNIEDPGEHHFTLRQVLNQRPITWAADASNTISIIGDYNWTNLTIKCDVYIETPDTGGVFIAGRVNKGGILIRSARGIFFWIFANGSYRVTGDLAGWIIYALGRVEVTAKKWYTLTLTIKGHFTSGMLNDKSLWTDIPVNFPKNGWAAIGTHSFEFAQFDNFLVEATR
#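 Live 145M-Twi cells (Twitcher mouse brain-derived, GALC-null) stably expressing human GALC-G270D, with a wild-type GALC line, were compound-treated. Residual GALC activity was then read as fluorescence from 0.1 mM final HMU-β-gal at pH 5.2; higher signal means activation.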
# PMP22 txn = modulates PMP22 transcription in S16 Schwann cells; Potency, µM (top dose mostly 57.5 µM), without a hit: at the highest dose activity change, negative = inhibition, hits mostly inhibitors; S16 Pmp22-F2sN Schwann cells (luciferase reporters placed in the Pmp22 gene), FLuc/NLuc coincidence luminescence, 24 h; 43,000 tested, 2% active; active means clear falling dose curves in both reporters; inconclusive means both reporters move, but less clearly or upward; inactive means either reporter flat; the % is the NLuc reporter signal; further: on the % scale 0 is the no-effect control and ±100 the full control effect
#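 Transcriptional readout in edited S16(c9) cells: two luciferases reported from the Pmp22 locus, measured in turn after 24 h compound incubation.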
# * hit, by the source's call; i = inactive; ? = inconclusive; · = not tested or not shown; [ ] = remark or other dose. Unless noted, the call rests on the fitted dose curve; in most records, active means well fitted curve in the direction sought with a large enough effect; inconclusive means small, poorly fitted or top-dose-only effect, or another doubt; inactive means no such curve, though single readings can be large; an effect the other way counts as inactive or inconclusive. Potency means the concentration at half of the fitted maximal effect.
SMILES,p53null 39C kill,p53null 32C kill,S16 viability,mTORC1 inh,GALC G270D up,PMP22 txn
Cc1ccc(-c2cc(-c3ccccc3)no2)c(O)c1,·,7.9µM*,·,·,·,·
CCOC(=O)c1cc2c(=O)n3ccccc3nc2n(CCCOC)c1=NC(=O)c1c(-c2ccccc2Cl)noc1C,-5%,7%,-15%,1%,i,-15%
CCOc1ccc(-c2cc3nc(C4CCN(C(=O)OC(C)(C)C)CC4)c(C(=O)Nc4cccc(C(F)(F)F)c4)cn3n2)cc1,-3%,-3%,3%,-18%,i,-2%
COc1ccc(-c2cc(-c3ccccc3)nc(SCC(=O)Nc3ccccc3C)c2C#N)cc1,-15%,9%,-2%,1%,i,?
CCOCCCn1c(=N)c(C(=O)NCC2CCCO2)cc2c(=O)n3cc(C)ccc3nc21 (stereo not drawn),-6%,8%,2%,?,i,-43%
Cc1ccc(C(=O)Nc2ccc(S(=O)(=O)O)c3cc(S(=O)(=O)O)cc(S(=O)(=O)O)c23)cc1NC(=O)c1cccc(NC(=O)Nc2cccc(C(=O)Nc3cc(C(=O)Nc4ccc(S(=O)(=O)O)c5cc(S(=O)(=O)O)cc(S(=O)(=O)O)c45)ccc3C)c2)c1,·,·,·,·,i,·
CCCNC(=O)c1ccc2c(c1)sc1nc(-c3ccc(C)cc3)cn12,8%,3%,2%,-2%,i,-29%
CCCC1=Nc2cc(C(=O)NCCOC)ccc2Sc2ccccc21,?,2%,-7%,?,i,?
CCc1ccc2nc(N3CCC(C(=O)NCCC(C)C)CC3)sc2c1,6.3µM*,?,1%,0%,i,?
Cn1c(=O)c2c(nc(NCc3ccccc3)n2Cc2ccccc2)n(C)c1=O,-5%,-12%,?,-7%,i,13µM*
COc1cccc(/C=C/C(=O)Nc2ccc3nc(N4CCN(C)CC4)cc(C)c3c2)c1OC,20µM*,?,32µM*,?,i,?
CCc1c(C)sc2c1CCN(Cc1cccc(OC)c1)C2c1ccccc1 (stereo not drawn),?,33%,?,1%,i,9.5µM*
CC(=O)N1CCCc2cc(S(=O)(=O)N3CCCC(C(=O)NCc4ccccc4Cl)C3)ccc21 (stereo not drawn),42%,7%,-26%,6%,i,?
CCCN(CCC)CCNC(=O)C1CCN(c2nc3ccc(CC)cc3s2)CC1,?,?,?,16µM*,i,?
COc1ccc(C(=O)Nc2c(C(=O)c3ccc(F)cc3)oc3ccccc23)cc1,?,2%,-1%,1%,i,10µM*
COc1ccc(N2Cc3cccc(C(=O)Nc4ccc(C(C)C)cc4)c3C2=O)cc1,4µM*,?,?,2%,i,?
CC(CCO)Nc1nc2c(c(=O)n(C)c(=O)n2C)n1Cc1ccc(Br)cc1 (stereo not drawn),-5%,-3%,?,-4%,22µM*,?
O=C(Oc1ccccc1Cl)c1cc(-c2ccc3c(c2)OCCO3)on1,?,20µM*,-3%,0%,i,?
COc1ccc(-c2cc3ccc(O)c(CN4CCCC(C)C4)c3oc2=O)cc1 (stereo not drawn),-7%,-14%,9%,0%,i,4%
Cn1nc(-c2ccc(N3CCCCC3)c(NC(=O)c3ccc(Cl)cc3)c2)c2ccccc2c1=O,-5%,2%,2%,-8%,i,-3%
CCOC(=O)c1ccccc1NC(=O)N1CCc2c(sc(C)c2CC)C1c1ccccc1 (stereo not drawn),4%,-4%,4%,22%,i,?
Cc1ccccc1OCc1nnc(SCc2cc(=O)c3cc(F)ccc3[nH]2)n1C,-9%,-4%,-27%,1%,i,?
Cc1cccc(-c2nnc(SCC(=O)Nc3ccc(C)c(C)c3)o2)c1,-6%,-10%,0%,-10%,i,-25%
CCCN1C(C(=O)c2ccccc2)=C(OC(=O)COc2ccccc2)c2ccccc2S1(=O)=O,?,-21%,-29%,-12%,i,?
Cc1cccc(N2CCN(C(=O)CN3C(=O)COc4ccc(S(=O)(=O)N5CCC(C)CC5)cc43)CC2C)c1 (stereo not drawn),12%,6%,3%,-7%,i,?
SMILES,p53null 39C kill,p53null 32C kill,S16 viability,mTORC1 inh,GALC G270D up,PMP22 txn
CC(C)S(=O)(=O)c1oc(-c2cccs2)nc1S(=O)(=O)c1ccc(F)cc1,-22%,?,3.2µM*,0.58µM*,i,1.7µM*
COc1ccc2nc(NC(=O)c3nc(S(=O)(=O)Cc4ccccc4F)ncc3Cl)sc2c1,-18%,-28%,3.5µM*,15µM*,i,4.8µM*
CC1CCN(c2nc3ccc(C(=O)NCc4ccccc4)cc3s2)CC1,-8%,0%,?,-2%,i,1%
CCOc1ccc(-n2nc3ccc(NC(=O)c4ccc(-c5cccc(Cl)c5)o4)cc3n2)cc1,?,-29%,?,12µM*,i,?
CCC(=O)C1=C(c2cccc(OC)c2)N(C(=O)CC)n2c(nnc2C2CCCCC2)S1,-8%,58%,?,0%,i,?
CCOC(=O)c1ccccc1NC(=O)CSc1ncc2c(n1)-c1ccccc1N(CC)S2(=O)=O,-2%,5%,8%,3%,i,?
CC(C)Cc1ccc(S(=O)(=O)N2CCC(c3ccncc3)CC2)cc1,?,?,?,18µM*,i,?
CCOc1ccc(C(=O)Nc2ccc3nc(Nc4cccc(C(F)(F)F)c4)cc(C)c3c2)cc1OCC,-4%,-4%,18%,1%,i,?
CCOCCCNC(=O)CN1C(=O)CCn2nc(-c3cccn3C)cc21,-12%,-7%,2%,1%,i,1%
Cc1nn(CC(=O)N2CCN(c3ccccc3F)CC2)c(=O)c2cccn12,7%,-7%,6%,0%,i,-21%
CC(C)(C)c1ccc(C(=O)Nc2nnc3n2CCS3)cc1,?,10µM*,-22%,?,i,?
CCCCc1ccc(C(=O)Nc2ccc3nc(N4CCN(CC)CC4)cc(C)c3c2)cc1,-14%,1%,?,2.1µM*,i,?
CCOc1ccc(-n2nc3ccc(NC(=O)COc4ccccc4)cc3n2)cc1,-5%,-3%,-7%,3%,i,-4%
O=C(CCS(=O)(=O)c1nc(-c2ccc3c(c2)OCO3)cc(C(F)(F)F)n1)Nc1ccc(Br)cc1,16%,?,?,?,i,?
CCOC(=O)c1cccc(NC(=O)c2cc3ccccn3n2)c1,10µM*,13µM*,·,0%,·,·
Cc1ccc(CN2C(=O)c3ccccc3Sc3ccc(C(=O)NCCCN4CCOCC4)cc32)cc1,?,-12%,-28%,12µM*,i,?
Cc1ccccc1CNC(=O)CCCn1c(=O)c2cccn2c2ccccc21,12%,-4%,-11%,-2%,i,16µM*
CC(C)(C)c1ccc(S(=O)(=O)N2CCC(c3ccncc3)CC2)cc1,?,?,?,18µM*,i,?
CCc1ccc(C2CC(=O)c3c([nH]c(C(=O)OCCOc4ccccc4)c3C)C2)cc1 (stereo not drawn),?,-21%,?,5.2µM*,i,15µM*

# Screens from PubChem BioAssay.
